This note sets out measurements from ChEMBL document CHEMBL1961873, “Compounds: GSK PKIS; Assays: Nanosyn kinase panel” (2012).

Experiment [1] addresses Mast/stem cell growth factor receptor Kit (Homo sapiens) (UniProt P10721). The note with it: at 1 µM.
Experiment [2] deals with Mast/stem cell growth factor receptor Kit (Homo sapiens), P10721 [D816V]. Particulars: at 0.1 µM.
For experiment [3] the test system is unchanged. The note with it: at 1 µM.
Experiment [4] relates to Mast/stem cell growth factor receptor Kit (Homo sapiens), P10721 [T670I]. The note with it: at 0.1 µM.
Experiment [5] shares this test system. The note with it: at 1 µM.
For experiment [6], the system named is Mast/stem cell growth factor receptor Kit (Homo sapiens), P10721 [V560G]. The note with it: at 0.1 µM.
The test system is the same in experiment [7]. Particulars: at 1 µM.
Experiment [8] concerns the target Tyrosine-protein kinase Lck (Homo sapiens) (UniProt P06239). Particulars: at 0.1 µM.
For experiment [9] the target is unchanged. Particulars: at 1 µM.
Experiment [10] deals with Leukocyte tyrosine kinase receptor (Homo sapiens) (UniProt P29376). The note with it: at 0.1 µM.
For experiment [11] the target is unchanged. Particulars: at 1 µM.
Experiment [12] addresses Tyrosine-protein kinase Lyn (Homo sapiens) (UniProt P07948). Particulars: at 0.1 µM.
For experiment [13] the target is unchanged. The note with it: at 1 µM.
For experiment [14] the target is unchanged. Particulars: at 0.1 µM. The source holds these as a separate data set.
Experiment [15] has the same target. Particulars: at 1 µM. This is another data set of the same source.
The target in experiment [16] is T1, Tyrosine-protein kinase Mer (Homo sapiens) (UniProt Q12866).
T1 sequence (whole entry): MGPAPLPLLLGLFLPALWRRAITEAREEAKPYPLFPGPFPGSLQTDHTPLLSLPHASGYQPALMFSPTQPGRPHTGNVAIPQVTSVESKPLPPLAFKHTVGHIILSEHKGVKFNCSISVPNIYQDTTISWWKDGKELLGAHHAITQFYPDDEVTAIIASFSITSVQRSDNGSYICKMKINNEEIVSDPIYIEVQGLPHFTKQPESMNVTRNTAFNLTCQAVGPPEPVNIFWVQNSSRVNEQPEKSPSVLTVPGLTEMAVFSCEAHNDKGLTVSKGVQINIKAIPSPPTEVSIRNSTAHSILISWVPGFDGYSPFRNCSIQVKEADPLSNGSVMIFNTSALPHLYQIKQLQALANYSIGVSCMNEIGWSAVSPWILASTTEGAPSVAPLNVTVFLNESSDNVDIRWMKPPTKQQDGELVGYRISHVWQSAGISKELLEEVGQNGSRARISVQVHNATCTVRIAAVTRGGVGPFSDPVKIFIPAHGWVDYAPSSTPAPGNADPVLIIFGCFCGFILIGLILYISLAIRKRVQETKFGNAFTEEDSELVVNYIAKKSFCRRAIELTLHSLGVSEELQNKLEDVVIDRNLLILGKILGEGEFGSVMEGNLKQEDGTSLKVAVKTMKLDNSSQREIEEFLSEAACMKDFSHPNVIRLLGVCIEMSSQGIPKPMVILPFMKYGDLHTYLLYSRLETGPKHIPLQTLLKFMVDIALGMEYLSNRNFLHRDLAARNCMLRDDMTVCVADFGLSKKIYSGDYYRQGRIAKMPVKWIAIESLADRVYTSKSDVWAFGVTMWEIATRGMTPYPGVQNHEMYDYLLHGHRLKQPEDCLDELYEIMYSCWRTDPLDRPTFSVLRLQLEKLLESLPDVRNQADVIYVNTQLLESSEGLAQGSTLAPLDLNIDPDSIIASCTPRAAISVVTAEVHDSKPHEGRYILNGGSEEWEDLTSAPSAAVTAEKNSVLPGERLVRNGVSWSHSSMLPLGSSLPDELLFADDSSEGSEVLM
Particulars: at 1 µM.

The target in experiment [17] is Hepatocyte growth factor receptor (Homo sapiens) (UniProt P08581). The note with it: at 0.1 µM.
Experiment [18] has the same target. Particulars: at 1 µM.
Experiment [19] deals with T2, Muscle, skeletal receptor tyrosine-protein kinase (Homo sapiens) (UniProt O15146).
T2 sequence (whole entry): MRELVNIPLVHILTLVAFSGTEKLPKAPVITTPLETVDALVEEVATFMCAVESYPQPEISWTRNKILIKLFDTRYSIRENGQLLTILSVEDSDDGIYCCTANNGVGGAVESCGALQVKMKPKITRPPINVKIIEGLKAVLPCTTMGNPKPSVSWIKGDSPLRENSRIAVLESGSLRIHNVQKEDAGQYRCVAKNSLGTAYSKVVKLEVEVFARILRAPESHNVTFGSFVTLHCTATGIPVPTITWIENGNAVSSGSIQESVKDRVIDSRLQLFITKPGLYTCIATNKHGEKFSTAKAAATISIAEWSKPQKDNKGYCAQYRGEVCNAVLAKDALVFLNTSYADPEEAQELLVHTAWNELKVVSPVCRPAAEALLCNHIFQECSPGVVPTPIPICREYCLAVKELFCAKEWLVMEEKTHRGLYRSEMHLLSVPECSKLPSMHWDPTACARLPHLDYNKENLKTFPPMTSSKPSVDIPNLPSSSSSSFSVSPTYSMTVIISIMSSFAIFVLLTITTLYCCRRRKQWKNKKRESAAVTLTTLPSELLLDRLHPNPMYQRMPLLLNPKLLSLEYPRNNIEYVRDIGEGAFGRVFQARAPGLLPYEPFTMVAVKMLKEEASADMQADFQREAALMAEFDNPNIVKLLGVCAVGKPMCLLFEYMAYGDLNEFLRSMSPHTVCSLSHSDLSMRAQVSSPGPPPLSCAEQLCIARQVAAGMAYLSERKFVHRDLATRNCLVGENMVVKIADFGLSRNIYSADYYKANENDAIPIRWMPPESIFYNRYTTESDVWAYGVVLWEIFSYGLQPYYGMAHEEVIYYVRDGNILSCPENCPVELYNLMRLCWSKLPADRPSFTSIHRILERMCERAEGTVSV
Particulars: at 0.1 µM.

In experiment [20] the target is T1, Tyrosine-protein kinase Mer (Homo sapiens). Particulars: at 0.1 µM.

Each structure is given as a SMILES string.

Chain of Leukocyte tyrosine kinase receptor (Homo sapiens) (P29376 whole entry): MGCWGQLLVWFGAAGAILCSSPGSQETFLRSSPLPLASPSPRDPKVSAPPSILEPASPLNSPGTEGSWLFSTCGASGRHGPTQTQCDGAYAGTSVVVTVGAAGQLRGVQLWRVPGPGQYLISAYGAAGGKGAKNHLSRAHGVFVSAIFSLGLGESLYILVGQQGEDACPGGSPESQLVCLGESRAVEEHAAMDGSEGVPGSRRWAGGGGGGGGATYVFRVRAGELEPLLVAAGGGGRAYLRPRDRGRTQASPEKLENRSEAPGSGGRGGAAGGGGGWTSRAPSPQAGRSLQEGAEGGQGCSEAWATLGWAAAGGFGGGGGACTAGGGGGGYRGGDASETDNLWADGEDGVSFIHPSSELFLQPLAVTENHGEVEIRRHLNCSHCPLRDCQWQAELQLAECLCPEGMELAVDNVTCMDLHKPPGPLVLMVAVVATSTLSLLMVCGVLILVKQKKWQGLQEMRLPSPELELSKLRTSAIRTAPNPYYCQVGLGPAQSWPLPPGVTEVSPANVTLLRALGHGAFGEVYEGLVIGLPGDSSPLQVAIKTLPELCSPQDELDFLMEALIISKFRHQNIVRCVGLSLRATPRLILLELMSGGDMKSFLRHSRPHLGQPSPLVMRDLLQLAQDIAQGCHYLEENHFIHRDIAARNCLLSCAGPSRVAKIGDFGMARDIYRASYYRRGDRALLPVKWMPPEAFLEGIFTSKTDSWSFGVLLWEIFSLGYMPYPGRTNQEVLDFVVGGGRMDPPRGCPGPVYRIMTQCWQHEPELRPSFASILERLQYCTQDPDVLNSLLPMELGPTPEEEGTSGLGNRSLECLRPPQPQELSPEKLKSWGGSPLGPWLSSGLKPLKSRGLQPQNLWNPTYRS
Chain of Mast/stem cell growth factor receptor Kit (Homo sapiens), P10721 [V560G] (P10721 whole entry V560G): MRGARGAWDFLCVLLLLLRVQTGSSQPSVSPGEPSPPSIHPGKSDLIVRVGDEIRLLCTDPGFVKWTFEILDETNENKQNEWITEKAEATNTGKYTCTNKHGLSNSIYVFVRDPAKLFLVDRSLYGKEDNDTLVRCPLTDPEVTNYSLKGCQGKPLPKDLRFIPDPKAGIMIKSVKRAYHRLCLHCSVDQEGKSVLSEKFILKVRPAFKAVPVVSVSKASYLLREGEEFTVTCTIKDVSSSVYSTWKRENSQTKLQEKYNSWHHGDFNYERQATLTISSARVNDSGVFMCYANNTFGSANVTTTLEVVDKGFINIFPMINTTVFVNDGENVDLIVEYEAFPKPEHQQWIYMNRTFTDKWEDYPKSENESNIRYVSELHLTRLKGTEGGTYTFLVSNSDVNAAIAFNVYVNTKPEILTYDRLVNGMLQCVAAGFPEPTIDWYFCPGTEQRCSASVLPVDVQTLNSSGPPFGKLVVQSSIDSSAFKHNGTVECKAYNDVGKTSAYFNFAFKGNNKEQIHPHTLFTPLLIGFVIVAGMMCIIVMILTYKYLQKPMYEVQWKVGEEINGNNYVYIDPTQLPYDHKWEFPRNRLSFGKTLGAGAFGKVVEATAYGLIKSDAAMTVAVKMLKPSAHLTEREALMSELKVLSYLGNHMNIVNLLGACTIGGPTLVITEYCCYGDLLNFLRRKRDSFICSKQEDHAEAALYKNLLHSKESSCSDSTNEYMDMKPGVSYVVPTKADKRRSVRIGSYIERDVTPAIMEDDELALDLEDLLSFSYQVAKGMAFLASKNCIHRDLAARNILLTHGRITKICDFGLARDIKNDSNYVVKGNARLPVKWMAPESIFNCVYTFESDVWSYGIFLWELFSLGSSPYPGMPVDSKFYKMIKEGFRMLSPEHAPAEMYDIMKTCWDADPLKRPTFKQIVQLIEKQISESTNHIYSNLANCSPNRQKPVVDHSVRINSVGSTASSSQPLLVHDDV
Chain of Mast/stem cell growth factor receptor Kit (Homo sapiens), P10721 [T670I] (P10721 whole entry T670I): as the sequence (P10721 whole entry V560G) above, with G560V, T670I counted along it
Chain of Tyrosine-protein kinase Lyn (Homo sapiens) (P07948 2-512 limits assumed): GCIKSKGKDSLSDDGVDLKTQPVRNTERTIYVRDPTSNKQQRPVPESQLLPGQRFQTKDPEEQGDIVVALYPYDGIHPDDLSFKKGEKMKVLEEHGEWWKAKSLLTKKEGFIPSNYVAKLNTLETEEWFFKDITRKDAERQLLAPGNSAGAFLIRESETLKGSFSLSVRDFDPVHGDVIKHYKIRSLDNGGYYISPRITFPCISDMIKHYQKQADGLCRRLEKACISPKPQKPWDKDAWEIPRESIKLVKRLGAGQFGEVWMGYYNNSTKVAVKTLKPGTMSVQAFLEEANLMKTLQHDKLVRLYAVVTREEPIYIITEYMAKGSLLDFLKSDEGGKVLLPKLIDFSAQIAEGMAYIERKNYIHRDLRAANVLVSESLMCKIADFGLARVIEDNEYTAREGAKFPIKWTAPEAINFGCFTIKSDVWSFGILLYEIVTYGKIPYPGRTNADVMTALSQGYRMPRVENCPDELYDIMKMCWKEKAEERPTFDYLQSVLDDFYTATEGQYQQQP
Chain of Mast/stem cell growth factor receptor Kit (Homo sapiens) (P10721 whole entry): as the sequence (P10721 whole entry V560G) above, with G560V counted along it
Chain of Hepatocyte growth factor receptor (Homo sapiens) (P08581 whole entry): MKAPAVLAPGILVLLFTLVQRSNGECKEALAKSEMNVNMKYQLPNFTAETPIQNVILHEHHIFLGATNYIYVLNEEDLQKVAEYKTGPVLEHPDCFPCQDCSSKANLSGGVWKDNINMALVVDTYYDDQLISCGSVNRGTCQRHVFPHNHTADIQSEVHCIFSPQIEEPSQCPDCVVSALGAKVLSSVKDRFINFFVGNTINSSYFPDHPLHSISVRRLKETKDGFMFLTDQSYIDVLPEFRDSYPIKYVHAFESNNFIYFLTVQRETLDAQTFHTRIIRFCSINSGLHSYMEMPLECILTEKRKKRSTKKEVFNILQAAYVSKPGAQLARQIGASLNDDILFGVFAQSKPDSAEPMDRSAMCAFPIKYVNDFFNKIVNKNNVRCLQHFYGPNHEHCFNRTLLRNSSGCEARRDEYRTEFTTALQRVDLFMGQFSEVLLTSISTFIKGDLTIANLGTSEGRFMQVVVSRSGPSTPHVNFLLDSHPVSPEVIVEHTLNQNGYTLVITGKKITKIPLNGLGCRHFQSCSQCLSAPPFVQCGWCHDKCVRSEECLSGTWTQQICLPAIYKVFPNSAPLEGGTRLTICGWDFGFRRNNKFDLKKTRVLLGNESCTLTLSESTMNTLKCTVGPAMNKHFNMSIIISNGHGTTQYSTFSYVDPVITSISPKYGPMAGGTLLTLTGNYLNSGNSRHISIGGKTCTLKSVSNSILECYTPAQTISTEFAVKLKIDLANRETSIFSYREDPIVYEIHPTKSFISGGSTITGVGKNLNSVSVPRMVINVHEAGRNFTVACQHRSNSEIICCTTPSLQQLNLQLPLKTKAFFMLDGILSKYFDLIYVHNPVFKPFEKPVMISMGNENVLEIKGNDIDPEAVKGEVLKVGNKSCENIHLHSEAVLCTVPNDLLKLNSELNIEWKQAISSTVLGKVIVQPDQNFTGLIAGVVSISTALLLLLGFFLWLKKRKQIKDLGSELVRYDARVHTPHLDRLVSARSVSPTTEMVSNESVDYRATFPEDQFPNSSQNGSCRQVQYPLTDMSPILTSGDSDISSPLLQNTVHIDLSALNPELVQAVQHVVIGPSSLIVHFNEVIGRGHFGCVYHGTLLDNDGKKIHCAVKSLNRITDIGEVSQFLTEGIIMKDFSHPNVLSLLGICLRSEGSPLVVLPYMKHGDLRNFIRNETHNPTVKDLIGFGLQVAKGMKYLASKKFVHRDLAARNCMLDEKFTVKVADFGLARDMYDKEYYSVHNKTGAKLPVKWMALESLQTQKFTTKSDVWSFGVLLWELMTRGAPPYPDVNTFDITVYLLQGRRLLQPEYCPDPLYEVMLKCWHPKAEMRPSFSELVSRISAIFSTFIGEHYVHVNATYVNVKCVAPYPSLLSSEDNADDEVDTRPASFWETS
Chain of Tyrosine-protein kinase Lck (Homo sapiens) (P06239 2-509 limits assumed): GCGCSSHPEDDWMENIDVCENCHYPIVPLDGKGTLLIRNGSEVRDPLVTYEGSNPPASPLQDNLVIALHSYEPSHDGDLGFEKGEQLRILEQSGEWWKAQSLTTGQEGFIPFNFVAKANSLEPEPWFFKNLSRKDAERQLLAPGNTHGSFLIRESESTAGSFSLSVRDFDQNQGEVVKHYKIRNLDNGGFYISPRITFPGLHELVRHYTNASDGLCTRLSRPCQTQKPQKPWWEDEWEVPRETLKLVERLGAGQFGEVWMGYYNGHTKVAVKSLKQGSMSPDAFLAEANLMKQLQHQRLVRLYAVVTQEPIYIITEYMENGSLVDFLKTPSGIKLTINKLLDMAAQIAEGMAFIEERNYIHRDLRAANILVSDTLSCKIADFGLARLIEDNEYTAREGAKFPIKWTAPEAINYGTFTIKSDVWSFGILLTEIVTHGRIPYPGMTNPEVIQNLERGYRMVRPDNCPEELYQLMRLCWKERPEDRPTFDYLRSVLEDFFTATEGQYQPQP
Chain of Mast/stem cell growth factor receptor Kit (Homo sapiens), P10721 [D816V] (P10721 whole entry D816V): as the sequence (P10721 whole entry V560G) above, with G560V, D816V counted along it

With `CN(C)CCOc1ccc(-c2cc(-c3ccc4c(c3)CCC4=NO)c(-c3ccncc3)o2)cc1`, the inhibition (usually the change of the read-out against control, counted positive when it falls) is 1.55% in [1]; -1.77% in experiment [2]; -0.88% in experiment [3]; 0.11% in experiment [4]; 0.36% in experiment [5]; 1.5% in experiment [6]. For the same compound, the inhibition in experiment [7] is 3.34%; in experiment [8], 2.65%; in [9] it was 24.9%; in experiment [10] it was -0.5%; in [11], -0.32%; in experiment [12], 0.86%. Besides, the inhibition in experiment [13] was 4.14%; in experiment [14], 0.71%; in experiment [15], 3.2%; in experiment [16] it was 4.1%; in [17] it was 12.9%; in [18] it was 5.81%. For the same compound, the inhibition in [19] was -0.04%.
For `COC(=O)Nc1nc2ccc(Sc3ccc(NC(=O)Nc4cc(C(F)(F)F)ccc4F)cc3)cc2[nH]1`, the inhibition in experiment [1] was 43.9%; in experiment [2], -2.14%; in experiment [3], 5.31%; in experiment [4], -0.05%; in experiment [5], 30%; in experiment [6], 2.79%. The inhibition was 27.3% in experiment [7]; 5.45% in experiment [8]; 34.7% in experiment [9]; -0.1% in experiment [10]; -2.11% in [11]; 5.69% in experiment [12]. For the same compound, the inhibition in experiment [13] is 56.1%; in experiment [14], 4.04%; in experiment [15], 49.8%; in [20], -0.94%; in [16], 2.34%; in experiment [17], 1.57%. Also, the values for the inhibition in experiment [18] and in [19] were 36.2% and 32.2%, respectively.
Regarding `CS(=O)(=O)CCNCc1ccc(-c2ccc3ncnc(Nc4ccc(OCc5ccccc5)c(Br)c4)c3c2)o1`, the inhibition in experiment [1] is 3.91%; in [2] it was 4.87%; in experiment [3], 2.18%; in experiment [4], 2.66%; in experiment [5], 1.79%; in experiment [6], -3.28%. Besides, the inhibition in experiment [7] was -1.19%; in experiment [8] it was 0.4%; in [9] it was 4.79%; in experiment [10], 2.96%; in experiment [11], 4.86%; in experiment [12], 4.6%. Moreover, the inhibition was 7.84% in experiment [13]; 2.75% in experiment [14]; 5.83% in experiment [15]; 2.91% in experiment [20]; 13.9% in [16]; 1.81% in experiment [17]. Besides, the inhibition turned out to be 6.53% in experiment [18] and 1.27% in experiment [19].
With `CCc1cccc(CC)c1/C=C/c1cncc(C(=O)NC)c1`, the inhibition was 0.22% in experiment [1]; 2.9% in [2]; 0.24% in [3]; 1.07% in [4]; 2.14% in [5]; -2.51% in [6]. The inhibition in experiment [7] turned out to be 4.63%; in experiment [8], 3.18%; in experiment [9], 4.94%; in experiment [10], 1.51%; in [11] it was 0.4%; in [12], 3.99%. The inhibition in [13] was 5.8%; in experiment [14], 1.75%; in experiment [15], 4.91%; in [20], -0.22%; in experiment [16], 4.08%; in experiment [17], -0.26%. The results for the inhibition in experiment [18] and in experiment [19] were 1.69% and 3.82%, respectively.
As for `Fc1ccc(-c2nc3n(c2-c2ccncc2)CCS3)cc1`, the inhibition in [1] is 2.15%; in experiment [2] it was 4.1%; in experiment [3], 1.39%; in [4], 2.38%; in [5], 2.22%; in [6], 0.09%. Besides, the inhibition in experiment [7] is -0.72%; in experiment [8], -2.03%; in experiment [9], 1.29%; in experiment [10], 1.98%; in experiment [11] it was 2.85%; in experiment [12] it was 3.56%. In addition, the inhibition in experiment [13] came out at 7.36%; in [14], 1.97%; in experiment [15], 4.29%; in experiment [20], 1.16%; in experiment [16], 3.24%; in experiment [17] it was 8.26%. For the same compound, the figures for the inhibition in [18] and in [19] were 5.29% and 2.08%, respectively.
Regarding `CN(C)CCCNc1nccc(-c2c(-c3ccc(F)cc3)nn3cc(C(F)(F)F)ccc23)n1`, the inhibition is 2.1% in [1]; 1.94% in experiment [2]; -0.31% in experiment [3]; 0.09% in [4]; 0.14% in experiment [5]; 6.47% in experiment [6]. Further, the inhibition in experiment [7] was 4.04%; in [8], -2.05%; in experiment [9], 3.17%; in experiment [10], 1.9%; in experiment [11] it was 1.19%; in experiment [12], 1.87%. In addition, the inhibition in [13] is 6.57%; in [14] it was 0.99%; in [15] it was 5.88%; in experiment [20], 1.56%; in experiment [16] it was 5.87%; in experiment [17] it was 3.45%. Moreover, the values for the inhibition in [18] and in [19] were 10.6% and 10.1%, respectively.
